RGS4-Gao reg: human RGS4-Galphao interaction regulation | P09471 | Multiplexed bead flow cytometry, RGS4-Galphao binding; actives lie on both sides | binding response (% of control), % at 10 µM | 220,000 tested, 0.33% active; in the data active means binding response below about 49% or above about 150%; inactive means in between;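 further: fluorescent Galphao activated with aluminum fluoride binding bead-coupled RGS4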
Avidin fluor: avidin bead compound fluorescence profile | Avidin beads, compound fluorescence 488/530 nm, flow cytometry; stronger effect = higher value | fluorescence (KMESF) at 10 µM | 220,000 tested, 0.38% active; in the data active means fluorescence above about 47
RGS8-Gao: human RGS8-Galphao interaction regulation | 220,000 tested, 0.34% active | response (percent of control binding), % at 10 µM | AID 1423 | P09471 | multiplexed bead flow cytometry, RGS8-Galphao binding; actives lie on both sides; in the data active means response below about 60% or above about 140%; inactive means in between;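 further: Galphao activated as the GDP aluminium fluoride complex binding bead-coupled RGS8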
GSH bead fluor: GSH bead compound fluorescence profile. GSH beads flow cytometry, compound fluorescence 488/530 nm; stronger effect = higher value. fluorescence (KMESF) at 10 µM. 190,000 tested, 0.25% active; in the data active means fluorescence above about 89;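 further: glutathione beads carrying GST-tagged Bcl family fusion proteins plus one bare bead set; values are compound well signal with DMSO vehicle wells as background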
RGS16-Gao HTS: RGS16-Galphao interaction regulator (human); bead-based flow cytometry RGS16-Galphao binding, fluorescence; actives lie on both sides; binding response (% of control), % at 10 µM; 220,000 tested, 0.38% active; AID 1441; O15492+P09471; call rule not given here;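 further: Galphao activated by GDP with aluminum fluoride before binding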
RGS7-Gao: modulates binding of RGS7 to human Galphao; Multiplexed bead flow cytometry; actives lie on both sides; P09471; binding response (% of control), % at 10 µM; 220,000 tested, 0.35% active; in the data active means binding response below about 49% or above about 150%; inconclusive means no clear call, values can overlap the other calls; inactive means in between;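 further: fluorescent Galphao held in activated GDP-AlF4 state binding bead-coupled RGS7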
The depositor's hits bear a star; u = inconclusive; x = no result given; [ ] = remark or other dose. Sampled rows, rich in hits. Any-hit rate of the full collection: about 1.2%.

SMILES	RGS4-Gao reg	Avidin fluor	RGS8-Gao	GSH bead fluor	RGS16-Gao HTS	RGS7-Gao
Cc1nnc(SCC(=O)N2CCCCC2)n1CC1CCCO1 (stereo not drawn)	105	4	106	94*	112	101
CC(C)OC(=O)CSc1nnc(-c2cnccn2)n1Cc1ccco1	103	29	100	16	102	101
COC(=O)C1=C(C)OC(N)=C(C#N)C1c1cc(C)sc1C (stereo not drawn)	104	7	108	273*	103	112
N#CCC(=O)Nc1ccccc1C(=O)O	110	7	108	264*	131	108
COc1cccc(NC(=O)C2(S(=O)(=O)c3ccc(Cl)cc3)CC2)c1	134	5	123	x	131	u
CCc1nccn1S(=O)(=O)c1cc(C)c(OC)cc1C	102	5	106	17	113	103
Cc1ccc(OCC(=O)N2CCCc3ccccc32)cc1	108	7	105	140*	111	110
Cc1ccc(-n2c(C)c([N+](=O)[O-])c3ccc(O)c(CN(C)C)c32)cc1	104	8	103	12	105	105
CC1(C)CC(=O)C=C(Nc2ccc(F)cc2F)C1	104	18	103	11	110	106
COc1ccc(NC2c3ccccc3C(=O)N2Cc2ccc3c(c2)OCO3)cc1 (stereo not drawn)	96	12	99	x	91	u
N#C/C(C(=O)c1ccccc1)=C1/CCCN1	104	48*	100	31	106	110
C#CCN(C(=O)CC1C(=O)NCCN1C/C=C/c1ccccc1)C1CCCCC1 (stereo not drawn)	104	10	108	18	113	105
CC(C)(C)NC(=O)C(c1cccs1)N(C(=O)c1csnn1)c1ccccc1F (stereo not drawn)	101	10	103	17	97	103
OC(CNCc1ccco1)COc1ccccc1 (stereo not drawn)	97	6	99	45	95	99
O=C(COC(=O)c1ccncc1)NCCCc1ccccc1	154*[activator]	11	139	14	148	152*[activator]
COCCCNC(=O)CSC1=Nc2ccccc2C2=NC(c3ccccc3)C(=O)N12 (stereo not drawn)	101	69*	103	12	108	122
CCOCCCNCc1c(Cl)cccc1Cl	108	60*	84	18	82	107
Cc1ccc(OCc2nnc(SCCN3CCOCC3)n2C)cc1	90	8	79	30	44	87
Cc1cccc(C(=O)NC(NCc2ccco2)C(Cl)(Cl)Cl)c1 (stereo not drawn)	49*	2	57*	26	42	44*
CC(=O)Nc1ccc(OC(=O)c2cc3cc(Br)ccc3oc2=O)cc1	102	12	103	9	101	96
COC(=O)c1cccc(NC(=O)c2nn(C)c(=O)c3ccccc23)c1	107	9	104	185*	114	102
CCSc1ncnc2sc(C)c(C)c12	102	4	99	6	77	101
COC(=O)C1=C(C)OC(N)=C(C#N)C1c1cc2cccc(C)c2nc1Cl (stereo not drawn)	100	12	105	22	105	98
COC(=O)c1sc2ccccc2c1C(=O)OC	103	61*	99	17	106	118
COCC(=O)N(Cc1nc2sc(C)c(C)c2c(=O)[nH]1)C1CCCCC1	106	7	103	x	104	u
SMILES	RGS4-Gao reg	Avidin fluor	RGS8-Gao	GSH bead fluor	RGS16-Gao HTS	RGS7-Gao
COc1ccccc1-c1noc(-c2cc(OC)c(OC)c(OC)c2)n1	106	26	105	21	112	103
CNC(=S)N1N=C(c2ccc(Br)cc2)CC1c1ccc(Br)cc1 (stereo not drawn)	98	48*	97	23	93	104
COc1ccc(C(=O)N2CCOC2CNC(=O)C(=O)NCc2ccc(Cl)cc2)cc1 (stereo not drawn)	106	25	108	20	112	99
CC(=O)Nc1ccc(C2(O)COc3ccccc3O2)cc1 (stereo not drawn)	103	9	100	262*	107	102
CCC(CO)NCc1ccc(OC2CCCC2)cc1 (stereo not drawn)	99	4	104	140*	100	103
Cc1c(N=Cc2c(O)n(Cc3ccco3)c(=O)c3ccccc23)c(=O)n(-c2ccccc2)n1C	99	4	101	136*	102	100
